Experiment [1] is described as follows: NS1 protein of Zika virus - qHTS assay to identify small molecule inhibitors in human HEK 293 cells (AID 1347053). Further: nearly all actives have a fitted effect of over 55% in size. In short, it runs like this:
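TR-FRET signal from two anti-ZIKV NS1 antibodies quantified NS1 in HEK 293 cells 24 h after MR766 infection at MOI = 0.5; compounds were added 1 h before virus. Uninfected cells and infected cells defined the NS1 normalization range.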
A general note: qHTS replaces the single test concentration by a dilution series.

Experiment [2] in a line: qHTS of pediatric cancer cell lines to identify multiple opportunities for drug repurposing: Primary screen for TC32 cells (AID 1347089). Further: nearly all actives have a fitted effect of over 60% in size. In short, it runs like this:
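Luminescent CellTiter-Glo read-out of metabolically active TC32 cells after 48 h compound exposure. Primary: MIPE 11-point, 0.78 nM–46 µM; NPC 8-point, 0.59 nM–46 µM. Confirmatory: 11-point dilutions.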

The nature of experiment [3]: qHTS of pediatric cancer cell lines to identify multiple opportunities for drug repurposing: Primary screen for DAOY cells (AID 1347090). Further: nearly all actives have a fitted effect of over 55% in size. In short, it runs like this: (§1)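 Viability measured as metabolically active cells via CellTiter-Glo luminescence following 48 hours of compound exposure, 11-point dilutions in confirmatory testing. 500-1,000 cells/well plated 5 hours before dosing; controls were DMSO and 2.3 µM bortezomib.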

Experiment [4] in a line: qHTS of pediatric cancer cell lines to identify multiple opportunities for drug repurposing: Primary screen for A673 cells (AID 1347092). Further: nearly all actives have a fitted effect of over 45% in size. In outline:
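A673 cells (500-1,000 cells/well in growth media) were pre-incubated 5 h at 37 degrees C, then exposed to compounds for 48 h. Viability was read as CellTiter-Glo luminescence; concentration-response curves came directly from the primary screen.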

Experiment [5] is described as follows: qHTS of pediatric cancer cell lines to identify multiple opportunities for drug repurposing: Primary screen for SK-N-MC cells (AID 1347093). In short, it runs like this:
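Metabolically active cells were quantified by ATP-dependent luminescence (CellTiter-Glo, 15 min at room temperature) following 48 h treatment. Cells had been plated at 500-1,000 per well and settled for 5 h beforehand.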

The nature of experiment [6]: qHTS of pediatric cancer cell lines to identify multiple opportunities for drug repurposing: Primary screen for BT-37 cells (AID 1347094). In outline: (§2)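 Plated cells (500-1,000 per well, growth media) were allowed to settle for 5 hours, treated with compound dilutions for 48 hours, then lysed with CellTiter-Glo for 15 min at room temperature before luminescence reading.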

A short description of experiment [7]: qHTS of pediatric cancer cell lines to identify multiple opportunities for drug repurposing: Primary screen for NB-EBc1 cells (AID 1347095). In outline: as §2
Experiment [8] in a line: qHTS of pediatric cancer cell lines to identify multiple opportunities for drug repurposing: Primary screen for SJ-GBM2 cells (AID 1347091). In short, it runs like this: as §1

“And” between values parts separate entries of the source, which are not always exact repeats. Equal entries are not always repeated. Results filed as inconclusive are left out. The source made the active and inactive calls. The call rests on the fitted dose curve; in most records, active means well fitted curve in the direction sought with a large enough effect; inconclusive means small, poorly fitted or top-dose-only effect, or another doubt; inactive means no such curve, though single readings can be large; an effect the other way counts as inactive or inconclusive.
Potency means the concentration at half of the fitted maximal effect.

On to `CC(N)C12CC3CC(CC(C3)C1)C2` (configuration not stated), for which the Potency result in experiment [1], in experiment [2], in experiment [3], in experiment [4], in experiment [5] and in experiment [6] was “inactive” each time. In experiment [7], the Potency result was “inactive”.

Regarding `S=P(N1CC1)(N1CC1)N1CC1`, the Potency result in experiment [1], in experiment [2], in experiment [3] and in experiment [8] was “inactive” each time. The Potency in experiment [4] was 23.5 µM (active); in experiment [7], 1.05 µM (active).

Turning to `COc1cc([C@@H]2c3cc4c(cc3[C@H](O)[C@H]3COC(=O)[C@H]23)OCO4)cc(OC)c1OC`, the Potency result in experiment [1] is “inactive”. In addition, the Potency in experiment [2] is 167 nM (active) and 5.2 nM (active); in experiment [3] it was 0.0335 µM (active); in experiment [4], 84.1 nM (active) and 1 nM (active); in experiment [5], 53.1 nM (active) and 1 nM (active); in experiment [6], 69.2 nM (active) and 1 nM (active); in experiment [7] it was 8.4 nM (active) and 1 nM (active).

In the case of `COc1cnc(NS(=O)(=O)c2ccc(N)cc2)nc1`, the Potency result in experiment [1], in experiment [2], in experiment [3], in experiment [8], in experiment [6] and in experiment [7] was “inactive” in each case.

For `CCC(=O)O[C@]1(C(=O)SCF)[C@H](C)C[C@H]2[C@@H]3C[C@H](F)C4=CC(=O)C=C[C@]4(C)[C@@]3(F)[C@@H](O)C[C@@]21C`, the Potency entry in experiment [1], in experiment [2], in experiment [3], in experiment [8], in experiment [5] and in experiment [6] was “inactive” throughout. The Potency entry in experiment [7] was “inactive”.

Take `NC(N)=NC(N)=NCCc1ccccc1`: the Potency entry in experiment [1], in experiment [2], in experiment [5] and in experiment [7] was “inactive” each time. In addition, the Potency in experiment [3] was 18.7 µM (active); in experiment [4] it was 8.41 µM (active) and 5.9 µM (active).

Take `CCCN[C@H]1CCc2nc(N)sc2C1`: the Potency result in experiment [1], in experiment [2], in experiment [3], in experiment [8], in experiment [4] and in experiment [6] was “inactive” each time. The Potency entry in experiment [7] is “inactive”.

Regarding `NC(=O)c1cccnc1`, the Potency entry in experiment [1], in experiment [2], in experiment [3], in experiment [4], in experiment [5] and in experiment [6] was “inactive” each time. The Potency entry in experiment [7] is “inactive”.

On to `CCCCOc1ccc(CC(=O)NO)cc1`, for which the Potency result in experiment [1] and in experiment [2] was “inactive” throughout. The Potency is 11.8 µM (active) in experiment [3]; 16.8 µM (active) and 2.96 µM (active) in experiment [4]; 7.43 µM (active) in experiment [5]; 19.5 µM (active) in experiment [6]; 18.7 µM (active) in experiment [7].

Consider `CCC(C)(C)c1ccc(CC(C)CN2C[C@@H](C)O[C@@H](C)C2)cc1` (some centres not stated), for which the Potency entry in experiment [1], in experiment [2], in experiment [3], in experiment [8], in experiment [6] and in experiment [7] was “inactive” each time.

On to `Cn1c(=O)c2c(ncn2CC(O)CO)n(C)c1=O` (configuration not stated), for which the Potency result in experiment [1], in experiment [2], in experiment [3], in experiment [4], in experiment [5] and in experiment [6] was “inactive” throughout. In experiment [7], the Potency entry is “inactive”.

For the compound `CC1=CC(=O)c2ccccc2C1=O`, the Potency result in experiment [1], in experiment [2], in experiment [3] and in experiment [6] was “inactive” each time. Moreover, the Potency was 13.3 µM (active) and 14.8 µM (active) in experiment [4]; 21.1 µM (active) and 148 nM (active) in experiment [5]; 7.43 µM (active) in experiment [7].

For the compound `NC1(c2ccc(-c3nc4ccn5c(=O)[nH]nc5c4cc3-c3ccccc3)cc2)CCC1`, the Potency in experiment [1] is 9.35 µM (active); in experiment [3], 18.7 µM (active); in experiment [8] it was 5.26 µM (active) and 13.3 µM (active); in experiment [4] it was 14.8 µM (active) and 21.1 µM (active); in experiment [6], 6.85 µM (active); in experiment [7], 2.35 µM (active) and 11.9 µM (active).

`Oc1c(Cl)cc(Cl)c2cccnc12`: the Potency in experiment [3] is 4.22 µM (active) and 9.35 µM (active); in experiment [8], 8.41 µM (active) and 11.8 µM (active); in experiment [4], 2.66 µM (active) and 9.35 µM (active); in experiment [6], 24.6 µM (active) and 27.3 µM (active); in experiment [7], 2.99 µM (active) and 7.43 µM (active).

For the compound `C[C@@H](CN1CC(=O)NC(=O)C1)N1CC(=O)NC(=O)C1`, the Potency result in experiment [1], in experiment [2] and in experiment [3] was “inactive” each time. The Potency in experiment [5] is 23.7 µM (active) and 7.43 µM (active); in experiment [6], 6.85 µM (active); in experiment [7], 3.72 µM (active).

Turning to `Clc1ccccc1CN1CCc2sccc2C1`, the Potency entry in experiment [1], in experiment [2], in experiment [3] and in experiment [7] was “inactive” in each case. Moreover, the Potency in experiment [6] is 1.53 µM (active).

Consider `CC1=NN(c2ccccc2)C(=O)C1`, for which the Potency entry in experiment [1], in experiment [2], in experiment [3], in experiment [4], in experiment [6] and in experiment [7] was “inactive” in each case.

Turning to `CCn1cc(C(=O)O)c(=O)c2cc(F)c(N3CCNCC3)cc21`, the Potency result in experiment [1], in experiment [2], in experiment [3], in experiment [4], in experiment [6] and in experiment [7] was “inactive” in each case.

As for `O=C(NCC1CN(c2ccc(N3CCOCC3=O)cc2)C(=O)O1)c1ccc(Cl)s1` (configuration not stated), the Potency result in experiment [1], in experiment [2], in experiment [3], in experiment [4], in experiment [6] and in experiment [7] was “inactive” in each case.

As for `CC(C(=O)O)c1ccc2c(c1)CC(=O)c1ccccc1S2` (configuration not stated), the Potency entry in experiment [1], in experiment [2], in experiment [8] and in experiment [7] was “inactive” in each case.

Take `Cc1nnc(NS(=O)(=O)c2ccc(N)cc2)s1`: the Potency entry in experiment [1] and in experiment [2] was “inactive” in each case. Further, in experiment [5], the Potency is 0.833 µM (active).

The values are drawn from PubChem BioAssay (NCATS).
